Bioassay records (PubChem BioAssay)
A selection: hits, their analogues and other compounds. The true share with any hit is near 21%.
NS1 function inh: qHTS Assay for Inhibitors of Influenza NS1 Protein Function; Potency, µM (top dose mostly 46.1 µM), for the others: at the highest dose activity, positive = more growth; 0.4% of 270,000 active; AID 2326, 2010; note: potency is the fitted concentration of half-maximal effect; actives are rising curves; nearly all actives have a fitted effect of over 50% in size
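A cell-based growth assay was used: compounds that relieve NS1-induced slow growth of budding yeast raise OD600. Assay medium was yeast nitrogen base with ammonium sulphate and -URA supplement, pH 6.0, with 2% galactose.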
Pf growth 48h: Primary qHTS for delayed death inhibitors of the malarial parasite plastid, 48 hour incubation. AID 504832, 2011. Potency, µM (top dose mostly 28.7 µM), inactives show top-dose activity change, negative = inhibition, hits mostly inhibitors. P. falciparum luciferase growth in erythrocytes, 48 h. 5.9% of 310,000 active; active = well fitted inhibition curve with a large enough effect; inconclusive = small, poorly fitted or top-dose-only effect, or another doubt; inactive = no such curve, though single readings can be large or run the other way; note: potency is the fitted concentration of half-maximal effect; % is set by controls: 0 for no effect and ±100 for the full control effect
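Luciferase-expressing parasites in RBCs, 2% Hct / 0.1% parasitemia final; RPMI 1640 + 0.5% Albumax; 37 C, 5% CO2, one generation; luminescence read-out, lower signal = inhibition.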
Cycloheximide cs: Cycloheximide Counterscreen for Small Molecule Inhibitors of Shiga Toxin. cell reporter, cycloheximide protein synthesis inhibition counterscreen. 12% of 300,000 active. max response, %; in the data active = max response mostly above about 13%, no sharp cut-off; inactive = mostly below about 14%; note: read at 38.3 µM for the half of the compounds with a filed dose; 0% is about no effect
Shiga toxin inh: A qHTS for Small Molecule Inhibitors of Shiga Toxin | Vero cells, Shiga toxin protein synthesis inhibition reporter | inhibition, % at 38.7 µM | 9.2% of 290,000 active; in the data active = inhibition mostly above about 28%, no sharp cut-off; inactive = mostly below about 43%; note: 0% is about no effect
Pf growth 96h: Primary qHTS for delayed death inhibitors of the malarial parasite plastid, 96 hour incubation. 6.9% of 320,000 active. P. falciparum luciferase reporter growth, 96 h. Potency, µM (doses to about 28.7 µM), inactives show top-dose activity change, negative = inhibition, most hits filed as inhibitors; active = well fitted inhibition curve with a large enough effect; inconclusive = small, poorly fitted or top-dose-only effect, or another doubt; inactive = no such curve, though single readings can be large or run the other way; note: potency is the fitted concentration of half-maximal effect; % is set by controls: 0 for no effect and ±100 for the full control effect
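Two-generation exposure (96 h) targets delayed-death phenotype. Reporter parasites carrying integrated firefly luciferase, in red cells at 2% hematocrit and 0.05% parasitemia final, kept at 37 C, 5% CO2; luminescence loss indicates inhibition.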
SARS PLP yeast: qHTS of Yeast-based Assay for SARS-CoV PLP | S. cerevisiae expressing SARS-CoV PLpro, growth rescue | Potency, µM (series often up to 32.9 µM), for inactives: at the highest dose activity, positive = growth rescue, actives largely listed as activators | 0.19% of 330,000 active; note: potency is the fitted concentration of half-maximal effect; 0% is about no effect; nearly all actives have a fitted effect of over 55% in size
The depositor's hits bear a star; i = inactive; u = inconclusive; x = no result given; [ ] = another dose, or the depositor's remark. Unless noted, calls come from the whole dose curve.

SMILES	NS1 function inh	Pf growth 48h	Cycloheximide cs	Shiga toxin inh	Pf growth 96h	SARS PLP yeast
Cc1[nH]nc(SCC(=O)N2CCCCC2)c1[N+](=O)[O-]	3%	87%	23*	86	4%	5%
CCCCN(CC)C(=O)c1ccc(Cl)cc1	2%	28%	-5	-3	44%[5.75 µM]	0%
Cc1ccc(Cn2nnc3c(=O)[nH]c(C4CCN(S(=O)(=O)c5ccccc5)CC4)nc32)cc1	u	13%	-4	-22	30%	2%
COC(=O)c1c(N)sc(C(=O)N2CCOCC2)c1C	3%	-3%	-2	-2	u	-1%
Cc1ccc(C(=O)NC2CCCCC2)cc1S(=O)(=O)N1CCCC1	-20%	-14%	35*	40*	u	2%
Cc1cccc(NC(=O)c2cc(-c3cc(C)c(C)cc3O)n[nH]2)c1	-2%	x	28*	43*	u	-1%
CC(C)C[C@H](NC(=O)c1[nH]cnc1C(=O)Nc1ccccc1)C(=O)OC(C)(C)C	-2%	13µM*	-1	-1	u	-11%
CCCCNc1ccc(C(=O)OCCOCCOCCOCCOCCOCCOCCOCCOCCOC)cc1	x	u	x	x	11%	x
CCCOc1ccc(C(=O)Nc2ccc3c(c2)OCO3)cc1	-7%	191%	49*	122*	54%	-2%
CC(C)C[C@@H](CO)N(Cc1ccccc1)S(=O)(=O)N(Cc1ccccc1)[C@H](CO)CC(C)C	x	4.7µM*	x	x	u	-16%
COc1cc(Nc2c3c(nc4ccccc24)CCC3)cc(OC)c1OC	8%	12µM*	-2	-8	5%	2%
COC(=O)Cc1csc(Nc2ccc(Cl)cc2)n1	-46%	67%	22*	36	40%	-83%
CC(=O)Nc1ccc(S(=O)(=O)N2CCC(C(=O)NCCC(=O)NCc3ccccc3)CC2)cc1	-7%	2%	1	4	u	-2%
CCOc1ccc(Oc2cc(NC(=O)c3ccco3)cc([N+](=O)[O-])c2)cc1	-115%	6.6µM*	-2	9	1.7µM*	-38%
CC(C)c1nnc(NC(=O)c2nc(S(=O)(=O)Cc3ccc(F)cc3)ncc2Cl)s1	9%	-14%	59*	98*	34%	0%
COc1ccc(C(=O)OCCc2sc[n+](CC(=O)c3ccccc3)c2C)cc1	7%	-15%	-4	-4	4%	2%
CCC(=O)N1CC2(CC(c3cccc(NC(=O)CC(c4ccccc4)c4ccccc4)c3)=NO2)C[C@H]1C(N)=O (stereo not given in full)	-5%	36%	-3	-4	0%	-2%
COc1ccc(NC(=O)NNC(=O)CCC(=O)Nc2ccccc2Cl)cc1	5%	23%	-1	-3	36%	-1%
CC(=O)c1ccc(S(=O)(=O)N2CCC3(CC2)CC(=O)c2ccccc2O3)cc1	x	-8%	x	x	u	2%
CC1CC(C)CN(C(=O)c2cc(S(=O)(=O)N3CCCCC3)ccc2Cl)C1 (stereo not given)	x	u	x	x	-21%	-1%
CC(C)c1ccc(CNc2ccc([N+](=O)[O-])cn2)cc1	x	229%	55*	74*	1%	-14%
O=c1[nH]c2cc(Cl)ccc2c(O)c1-c1ccc(Oc2ccccc2)cc1	-9%	x	x	x	x	x
Cc1nc2c(C(=O)N3CCOCC3)cnn2c(C)c1Cc1cccc(Cl)c1	-10%	u	-3	-7	7.4µM*	-1%
CCCC(C(=O)NC1CCCC1)N(Cc1ccc2c(c1)OCO2)C(=O)c1snc(C(N)=O)c1N (stereo not given)	8%	x	-2	-9	9.3µM*	16%
COC(=O)/C=C1\S/C(=N/N=C/c2ccc(Cl)cc2)NC1=O	-45%	15µM*	-1	-4	8%	-6%
SMILES	NS1 function inh	Pf growth 48h	Cycloheximide cs	Shiga toxin inh	Pf growth 96h	SARS PLP yeast
COc1ccc(Nc2nccc3c2nnn3C)cc1	1%	197%	45*	97*	225%	-18%
c1ccc2[nH]c(SCCN3CCOCC3)nc2c1	-4%	x	20*	25	72%	3%
CN(C)/C=N/c1sc2c(c1C#N)CCCCC2	-12%	95%	56*	20*	85%	-5%
Cc1cc(Cl)c(OCCOCCN2CCC(C)CC2)c(Br)c1	-5%	u	-7	-6	12µM*	1%
O=C(O)/C=C/c1cc(F)c(S(=O)(=O)N2CCN(S(=O)(=O)c3ccc4c(c3)OCCO4)CC2)cc1F	x	x	-3	-5	x	x
CN1[C@@H]2CC[C@H]1CC(OC1c3ccccc3CCc3ccccc31)C2 (stereo not given in full)	x	4.7µM*	x	x	u	x
CCOC(=O)CSc1nc2cc(C(=O)NCc3ccco3)ccc2c(=O)n1-c1ccc(F)cc1	u	6%	4	-2	u	2%
Fc1ccc(N/N=C/c2ccncc2)c(F)c1	-4%	86%	40*	50*	6%	-43%
CCN(c1ccccc1)S(=O)(=O)c1c(-c2ccc(C)cc2)csc1C(=O)OC	x	x	14	17	x	x
CN(C)S(=O)(=O)c1cc(NC(=O)COC(=O)CC2Sc3ccccc3NC2=O)ccc1Cl (stereo not given)	x	x	x	x	x	-1%
Cc1ccc(C(=O)C(C)OC(=O)Cc2n[nH]c(=O)c3ccccc23)cc1 (stereo not given)	x	u	x	x	18%	3%
CC(=NCCc1ccccc1)C1=C(O)CCC1=O	6%	x	-1	-3	-26%	3%
COc1ccc(/C=N/NS(=O)(=O)c2ccc(F)cc2)cc1CN1CCSCC1	0%	-16%	-1	2	u	-2%
O=C(Nc1cccc(O)c1)c1cccc(C(=O)Nc2cccc(O)c2)c1	10%	-23%	-2	-4	u	2%
CC(=O)NC1(c2ccccc2)CCN(c2cc(C)nc(-c3ccccc3)n2)CC1	-1%	0%	1	-2	18%	0%
CC(=O)Nc1ccc(C(=O)CS(=O)(=O)c2ccc(C)cc2)cc1	2%[9.22 µM]	13%	8	25	14%	11%
CCOC(=O)C1CCN(C(=O)c2cc(S(=O)(=O)N3CCCCCC3)ccc2OC)CC1	x	u	x	x	4.1µM*	1%
COc1ccc(C(=O)Nc2cccc(NC(=O)c3ccc(OC)c(OC)c3)n2)cc1OC	-23%	10µM*	22*	39*	-15%	0%
COc1ccc(-c2cc(=O)c3ccc(F)cc3[nH]2)cc1	x	x	-2	i	x	x
CC(C)CNc1nc(Oc2ccc(=O)[nH]n2)nc(N2CCOCC2)n1	1%	-2%	-2	15	29%	1%
COc1ccc(/C=C/c2cc(C(F)(F)F)on2)cc1	4%	49%	40*	64*	51%	1%
